GPR151 activ – activates the human receptor GPR151 | 1% of 650,000 active | Q8TDV0 | PathHunter beta-arrestin GPR151 cells, luminescence | activation, % at 11.2 µM | AID 1508602; in the data active means activation above about 4.9%;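 further: 0% = median of compound wells and 100% = cells with positive control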
Target sequence (Q8TDV0 whole entry, looked up): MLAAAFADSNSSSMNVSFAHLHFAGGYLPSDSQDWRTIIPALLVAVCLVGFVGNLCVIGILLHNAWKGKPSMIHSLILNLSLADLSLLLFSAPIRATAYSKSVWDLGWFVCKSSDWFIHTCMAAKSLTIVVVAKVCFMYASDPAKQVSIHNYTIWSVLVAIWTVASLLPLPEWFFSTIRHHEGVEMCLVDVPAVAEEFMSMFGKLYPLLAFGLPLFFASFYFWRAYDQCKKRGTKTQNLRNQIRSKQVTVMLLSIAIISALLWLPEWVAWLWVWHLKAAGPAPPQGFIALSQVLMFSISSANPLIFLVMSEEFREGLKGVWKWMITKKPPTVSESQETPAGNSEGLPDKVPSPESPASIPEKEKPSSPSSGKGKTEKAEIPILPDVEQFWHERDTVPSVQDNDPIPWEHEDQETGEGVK
MITF primary – human MITF inhibition, primary screen; O75030; AlphaScreen MITF homodimerization, bead proximity signal; inhibition, % at 2.6 µM; 0.91% of 650,000 active; AID 1259374; in the data active means inhibition above about 50%;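 further: 0% = vehicle wells with protein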
TEAD-YAP block – TEAD-YAP interaction inhibition; HEK-TIYL cells, TEAD-Gal4/YAP UAS-luciferase luminescence; inhibition, % at 9.12 µM; 1.4% of 640,000 active; in the data active means inhibition above about 32%;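 further: 0% = median of test compound wells and 100% = reference inhibitor wells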
FBW7 act – human FBW7 E3 ligase activation, primary screen | Q969H0 | AID 1259310 | 0.13% of 650,000 active | normalized activity (activation), % at 26.1 µM | AlphaScreen FBW7–phospho-cyclin E peptide binding, activator screen; in the data active means normalized activity above about 1.9%;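 further: purified mutant Fbw7 with reduced substrate affinity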
MITF inh conf – human MITF inhibition, confirmation; shares compounds with MITF primary; AlphaScreen MITF homodimerization, biotin/His-MITF beads; inhibition, % at 2.6 µM; 16% of 4,700 active; AID 1259372;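 active means inhibition above a cutoff derived from the DMSO control wells, cut at about 28% in these data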;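 further: 0% = MITF dimer wells with DMSO only; inhibitors lower the bead chemiluminescence by keeping MITF from dimerizing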
AS interf DR – counter-screen: compounds optically interfering with AlphaScreen; shares compounds with MITF primary; AlphaScreen optical interference counterscreen, cell-free; AID 1259373; IC50, µM; 6% of 480 active; call rule not given here
AlphaScreen intf2 – AlphaScreen optical interference, counter-screen | 7.6% of 4,700 active | shares compounds with MITF primary | LysRS AlphaScreen counterscreen, signal interference, triplicate | inhibition, % at 2.6 µM;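 active means inhibition above a cutoff derived from the DMSO control wells, cut at about 30% in these data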
Starred values were filed as active, the others as inactive; · = no result shown. Shown are actives, neighbours in structure and some others; about 3.5% of the full set was active somewhere.

SMILES | GPR151 activ | MITF primary | TEAD-YAP block | FBW7 act | MITF inh conf | AlphaScreen intf2 | others
Cc1cnc(C(=O)N2CCCC(c3nc(C)ncc3-c3ccncc3)C2)cn1 (stereo not drawn) | -1 | 14 | -18 | 0 | · | ·
COc1ccccc1OCc1nc(-c2ccc(C)cc2)no1 | 0 | -3 | -46 | 0 | · | ·
O=C1CC(c2ccc3c(c2)OCCO3)Oc2ccccc21 (stereo not drawn) | -1 | 6 | -32 | 0 | · | ·
CCCOC(=O)c1ccc(NC(=S)NC(=O)c2ccc(C)cc2)cc1 | -1 | 16 | -8 | 0 | · | ·
COc1ccc(/C=N/NC(=O)c2cc(-c3ccc(C)o3)[nH]n2)cc1 | -1 | 17 | 9 | 0 | · | ·
O=[N+]([O-])c1cccc(C2SCCN2S(=O)(=O)c2ccc(I)cc2)c1 (stereo not drawn) | 0 | 3 | -5 | 0 | · | ·
O=[N+]([O-])c1ccccc1CN1CCN(S(=O)(=O)Cc2ccccc2)CC1 | 1 | 70* | 12 | 1 | 12 | 18
COc1ccc(OC)c(CN2CCN(C(=O)c3cccnc3)CC2)c1 | -2 | 59* | -5 | 1 | 6 | 18
N#Cc1c(-c2ccc3c(c2)OCO3)nc(N2CCCCC2)[nH]c1=O | -1 | 80* | 2 | 1 | 78* | -7 | AS interf DR=>6.5
S=c1[nH]nc(-c2ccncc2)n1/N=C/C=C/c1ccco1 | 1 | 70* | 2 | 0 | 80* | 16 | AS interf DR=>6.5
CC(C(=O)OCC(=O)Nc1c(C#N)oc2ccccc12)N1C(=O)c2ccccc2C1=O (stereo not drawn) | -1 | 10 | 10 | 0 | · | ·
O=C(CNC(=O)c1ccco1)N/N=C/c1cc(Br)c(O)c(Br)c1 | 0 | -10 | -4 | 0 | · | ·
CC(=O)Nc1ccc(-c2csc(NC(=O)c3ccc(C)s3)n2)cc1 | 0 | 8 | -42 | 0 | · | ·
COc1cc(CN2CCN(c3ccccn3)CC2)ccc1O | -2 | 54* | 1 | 0 | -3 | 2
O=C(O)c1cc(S(=O)(=O)Nc2ccc(-n3cnnn3)cc2)ccc1O | 0 | 53* | -1 | 0 | 41* | 14 | AS interf DR=>7.2
O=C(c1ccc(F)cc1)N1CCN(Cc2cccc(Br)c2)CC1 | -1 | 58* | 9 | 0 | -7 | -6
CCCOc1ccccc1C(=O)Nc1nnc(SCC)s1 | -2 | 67* | -4 | 1 | 20 | 12
CN(C(=O)c1coc(=O)c2ccccc12)C1CCCCC1 | -3 | -20 | 10 | 0 | · | ·
CS(=O)(=O)n1c(SCc2cccc([N+](=O)[O-])c2)nc2ccccc21 | -1 | 3 | -9 | 1 | · | ·
Cc1nc(N2CCCCC2)nc2c1CCC2 | 0 | 5 | 2 | 0 | · | ·
CSc1ccc(CN2CCN(Cc3ccncc3)CC2)cc1 | 0 | 60* | 6 | 0 | 3 | -2
CCCCCn1c(N2CCCC2)nc2c1c(=O)[nH]c(=O)n2C | 0 | 7 | 4 | 0 | · | ·
NC(=O)c1ccccc1NC(=S)NC(=O)/C=C/c1ccco1 | 1 | 54* | 41* | 0 | 70* | -1 | AS interf DR=>6.5
O=C(Nc1nc(-c2ccc(Br)cc2)cs1)c1ncn[nH]1 | 1 | 63* | -13 | -1 | 44* | 78*
COc1ccccc1N1CCN(Cc2ccco2)CC1 | -1 | 32 | -5 | 0 | · | ·
SMILES | GPR151 activ | MITF primary | TEAD-YAP block | FBW7 act | MITF inh conf | AlphaScreen intf2 | others
CCOc1ccc(-c2cc(C)n3nc(C(=O)Nc4ccc(Cl)cc4)cc3n2)cc1 | -1 | 7 | 2 | 0 | · | ·
Clc1ccccc1OCCCCN1CCNCC1 | -1 | 54* | -6 | 0 | -6 | -7
COCCCNCCOCCOc1c(C)cc(Cl)cc1C | 2 | 71* | -11 | 0 | -11 | -6
COc1ccc(C(=O)n2nc(N)c3cc4ccc(C)cc4nc32)cc1OC | 0 | -4 | -10 | 0 | · | ·
Brc1ccc(CN2CCN(c3ccccn3)CC2)cc1 | 0 | 53* | 9 | 0 | -2 | 3
Fc1ccc(CN2CCN(C3CCC(c4ccccc4)CC3)CC2)cc1 (stereo not drawn) | 1 | 66* | -1 | 0 | 1 | 9
O=C(NN1CCOCC1)c1cc2c(s1)CCCC2 | 0 | 14 | 13 | 0 | · | ·
CCCCN1C(=O)c2cccc3c(N4CCCC4)ccc(c23)C1=O | 1 | -7 | -15 | 0 | · | ·
O=C(Nc1nc2ccccc2c2nc3ccccc3n12)c1cc(Cl)sc1Cl | 0 | 4 | 2 | 0 | · | ·
CC1(C)CC(=O)C2=C(C1)N(c1ccc(Br)cc1)C(N)=C(C#N)C2c1cccc([N+](=O)[O-])c1 (stereo not drawn) | -1 | 0 | -3 | 0 | · | ·
OC(CON=C1c2ccccc2-c2ccccc21)CN1CCNCC1 (stereo not drawn) | 1 | 77* | -4 | -1 | 12 | 12
O=C1N[C@@H](COCc2ccccc2)C(=O)N2CCN(C(=O)c3ccc(Cl)cc3)C[C@H]12 | 2 | -4 | 1 | 0 | · | ·
O=C(NC1CCCCC1)N1CCN2C(=O)[C@@H]3CSCN3C(=O)[C@H]2C1 | -1 | 76* | 14 | 0 | 60* | -2 | AS interf DR=>6.5
O=C(NC1CCN(Cc2ccccc2)CC1)c1csc(-c2csc3ccccc23)n1 | 0 | 8 | 5 | 0 | · | ·
N#Cc1nc(N2CCCCC2)nc(N2CCCCC2)n1 | -1 | -2 | 1 | 0 | · | ·
Cc1cnc(Cl)nc1NCCc1ccc(O)cc1 | 1 | -2 | 0 | 0 | · | ·
O=C(O)C1CC=CCC1C(=O)Nc1nc(-c2ccccc2Cl)cs1 (stereo not drawn) | -2 | 2 | 2 | 0 | · | ·
O=C1C[C@H](N2C(=O)CCC2=O)C2CO[C@@H]1O2 | 1 | 10 | 7 | 0 | · | ·
COc1ccc(CN2CCN(Cc3cccc(F)c3)CC2)c(OC)c1 | -2 | 85* | -2 | 1 | 4 | 14
CN(C)C(CNCC(O)COc1ccccc1)c1cccs1 (stereo not drawn) | 2 | 71* | 9 | 0 | -3 | 2
Cc1cc(C2C(C#N)=C(N)N(c3ccccc3Cl)C3=C2C(=O)CC(c2ccccc2)C3)c(C)s1 (stereo not drawn) | 0 | 57* | 3 | 0 | -7 | 0
COc1ccccc1OCCCOc1ccccc1[N+](=O)[O-] | 0 | -1 | -39 | 0 | · | ·
CCOc1ccc(CN2CCN(Cc3cccc(OC)c3OC)CC2)cc1 | -1 | 79* | -3 | 1 | -3 | 3
O=c1cc(-c2ccccn2)[nH][nH]1 | -3 | 114* | -50 | -1 | 110* | 101*
O=[N+]([O-])c1c(Cl)ccc2nsnc12 | 1 | 0 | -1 | 0 | · | ·
